TIM10 inh: growth inhibitors of TIM10 yeast strain. S. cerevisiae TIM10 strain growth, BacTiter-Glo luminescence, 24 h. inhibition, % at 10 µM. 1.4% of 330,000 active;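 active = inhibition of 40% or more at the single tested concentration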;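 note: wild-type TIM10 isogenic control strain grown at permissive 25 °C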
SKKanGAS inh: inhibitors of SKKanGAS S. pyogenes growth in kanamycin (SK-promoter or general growth effect). 1.3% of 300,000 active. BacTiter-Glo, 6 h. inhibition, % at 7.5 µM;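 active = mean replicate score, as percent of positive control median, at least 50; inconclusive = mean below 50 but one replicate at or above 50; inactive = mean and every replicate below 50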;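 note: strain carries kanamycin resistance gene driven by streptokinase promoter and grows in 40 µg/ml kanamycin; loss of luminescence reflects streptokinase promoter inhibition or plain growth inhibition; 0% = median of DMSO wells and 100% = positive control at its reference dose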
tim10-1 inh: tim10-1 yeast growth inhibition; S. cerevisiae tim10-1 ts strain growth, BacTiter-Glo, 24 h; inhibition, % at 20 µM; 2.2% of 330,000 active;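 active = inhibition of at least 40%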;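 note: mutant grown at 25 °C; 0% = DMSO wells with yeast and 100% = wells holding no yeast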
PfHsp90 set2: reduces growth (ATP signal) of yeast expressing P. falciparum Hsp90 | S. cerevisiae expressing PfHsp90, BacTiter-Glo ATP, 48 h; yeast lacking PDR1 and PDR3 efflux regulators | inhibition, % at 9.4 µM | 0.32% of 310,000 active | AID 504621;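 active = every replicate shows inhibition above about 80%, whatever the replicate mean, limit read from the data; inconclusive = mean inhibition reaches the set limit but some replicate falls short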;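 note: 0% = DMSO neutral controls and 100% = 20 µM radicicol positive controls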
tim23-1 inh: growth inhibitors of tim23-1 mutant yeast; S. cerevisiae tim23-1 growth, BacTiter-Glo luminescence, 24 h; inhibition, % at 20 µM; 1.3% of 330,000 active; AID 463212;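 active = growth inhibition of the mutant yeast at or above 50%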;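 note: temperature-sensitive mutant grown at 25 °C; plate controls were DMSO-treated mutant yeast for no effect and medium wells lacking yeast for full effect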
Calb FLC: affects C. albicans growth with fluconazole. 0.57% of 300,000 active. growth inhibition, % (no concentration beside the values). C. albicans CaCi-2 (fluconazole-resistant clinical isolate) + fluconazole, Alamar Blue growth, 48 h;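 active = growth inhibition above about 58% in most replicates, limit read from the data, passing the limit was not always enough; inconclusive = exactly half the replicates above a set limit; inactive = most replicates below a set limit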;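 note: all wells also contain fluconazole at 8 µg/ml as a sub-toxic cotreatment; 0% = median of DMSO wells and 100% = median of geldanamycin control wells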
tim10-1 confirm: tim10-1 yeast growth inhibition, confirmed | shares compounds with tim10-1 inh | S. cerevisiae tim10-1 ts strain growth, BacTiter-Glo, 24 h | inhibition, % at 20 µM | 56% of 7,400 active;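 active = inhibition of yeast growth at or above a set limit in either of two repeat tests at 20 µM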;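 note: tim10-1 mutant grown at permissive 25 °C to find synthetic lethal compounds; 0% = DMSO yeast wells and 100% = medium wells without yeast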
TIM10 conf: TIM10 yeast growth inhibition, confirmed. shares compounds with TIM10 inh. S. cerevisiae tim10 strain growth, BacTiter-Glo luminescence, 24 h. inhibition, % at 10 µM. 63% of 4,600 active. AID 463215;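 active = inhibition of yeast growth at or above a set limit in either of two replicates at 10 µM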;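 note: this counterscreen used the strain with wild-type TIM10; 0% = yeast with DMSO and 100% = medium wells lacking yeast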
* marks the source's active call; other numbers are inactive results; ? = inconclusive; nt = no result shown. In the library only some 4.7% were active in any assay of this set; here they are far more common.

SMILES	TIM10 inh	SKKanGAS inh	tim10-1 inh	PfHsp90 set2	tim23-1 inh	Calb FLC	tim10-1 confirm	TIM10 conf
CC(C)C(C(=O)Nc1ccc2c(c1)OCCOCCOCCOCCO2)N1C(=O)c2ccccc2C1=O (stereo not given)	-3.6	5.2	23.2	-7.4	8.7	3.4	nt	nt
Oc1ccc(Cl)cc1-c1cc(-c2cccc(Br)c2)n[nH]1	53.1*	53.7*	48.3*	-34.6	49.2	-7.1	37.2*	49.0*
CC(NC(=O)C(C)N1CCN(Cc2ccccc2)CC1)c1ccccc1 (stereo not given)	-6.7	-2.0	1.9	-8.8	-8.0	0.2	nt	nt
Cc1ccc2cc(/C=C(\C#N)C(N)=O)c(N3CCCCC3)nc2c1	46.1*	-3.8	41.6*	-2.5	32.2	6.5	17.7	33.7*
CCN(CC)S(=O)(=O)c1ccc(N2CCc3ccccc3C2)nc1	50.3*	-5.9	42.8*	-12.8	39.1	-5.2	32.2*	41.2*
CN(C)CCCNS(=O)(=O)c1ccc(N2CCC(c3ccc(Cl)cc3)=N2)cc1	51.7*	-2.0	58.9*	nt	11.2	-0.7	39.9*	50.3*
CN(C(=O)CSc1nc2[nH]ncc2c(=O)[nH]1)c1ccccc1	3.4	-1.8	5.6	nt	12.3	-2.0	nt	nt
Cc1nn(-c2ccccc2)c(C)c1/C=N/n1c(-c2ccc(C(C)(C)C)cc2)n[nH]c1=S	44.1*	87.3*	47.0*	-15.3	45.7	-6.5	32.9*	43.5*
c1ccc(-c2nnc(N3CCN(c4ccccn4)CC3)c3ccccc23)cc1	40.7*	15.7	52.4*	nt	33.4	0.5	28.8	7.7
COc1ccc(C2c3c(-c4ccccc4O)n[nH]c3C(=O)N2CCc2ccc(OC)c(OC)c2)cc1 (stereo not given)	5.4	8.9	31.0	nt	26.1	4.7	nt	nt
Cc1sc(NC(=O)c2ccco2)c(C(Nc2ccccn2)c2ccccc2)c1C (stereo not given)	24.9	-15.5	40.0	-13.6	32.7	-5.1	24.9	nt
Cc1cc2ccccn2c1C(=O)c1ccc([N+](=O)[O-])o1	76.8*	9.2	46.0*	nt	0.2	?	29.9	91.2*
O=C(NC(=S)N1CCN(c2ccc(C(F)(F)F)cc2[N+](=O)[O-])CC1)c1cccs1	40.0*	87.2*	43.8*	2.4	47.0	-33.8	21.1	9.2
COc1ccc(NCc2nnc(SCc3ccc(Cl)cc3)n2-c2ccccc2)cc1	54.4*	27.6	52.4*	-12.3	49.9	-2.3	39.4*	-24.4
O=C(CCC1CCCCC1)Nc1cccnc1	26.9	7.7	23.0	-5.3	15.0	nt	nt	nt
CCOCc1c(C(=O)N2CCN(CC(=O)Nc3ccc(F)cc3)CC2)oc2ccccc12	23.9	nt	24.8	32.3	38.7	nt	nt	nt
Cc1ccc(C)c(Nc2nn3c(=O)c4ccc(C(=O)NCc5cccnc5)cc4nc3s2)c1	-5.9	18.5	-1.7	14.3	-14.5	17.1	nt	nt
Cc1c(-n2cc(C(=O)O)c(=O)c3cc(F)c(N4CCCC(O)C4)c(F)c32)c(=O)n(-c2ccccc2)n1C (stereo not given)	-0.3	-2.2	5.6	9.8	9.0	1.0	nt	nt
O=P(CCCO)(Cc1ccccc1)Cc1ccccc1	-0.7	-0.6	4.5	-2.2	20.8	-0.4	nt	nt
CCOc1ccc(S(=O)(=O)Nc2cccc(C(=O)NCCCn3ccnc3)c2)cc1	-27.2	nt	-8.4	35.9	0.5	nt	nt	nt
Cc1ccccc1NC(=O)N(O)C1(C#N)CCCCC1	nt	nt	nt	-16.9	nt	nt	nt	nt
COc1ccccc1C(=O)NCC(=O)OCCCOC(=O)CNC(=O)c1ccccc1OC	10.2	18.0	18.4	-1.2	12.5	3.2	nt	nt
Cc1ccc2cccc(NC(=S)NC(=O)c3ccn(C)n3)c2n1	47.9*	9.0	41.4*	-5.5	45.0	8.8	26.9	44.8*
Cc1ccc(-c2[nH]ncc2/C=C(\C#N)C(=O)NC2CCCCC2)cc1	22.1	11.1	33.1	0.6	38.4	1.4	nt	nt
O=C(N1CCN=C1SCc1cccnc1)C12CC3CC(CC(C3)C1)C2	44.9*	2.6	45.0*	13.5	45.4	8.8	40.1*	47.4*
N/C(=N\OC(=O)c1ccco1)c1ccc(Cl)cc1	53.9*	-1.3	47.5*	-4.0	49.2	-29.0	47.2*	22.7
